# Data from PubChem BioAssay (EPA / NIEHS).
# The source made the active and inactive calls. How the source made its calls: active means hit-call score of the fitted dose curve at least 0.9, where 1 is the maximum; inactive means score below 0.9.
# Legend:
# [1] = APR_HepG2_CellLoss_72hr: Apredica 72-hour HepG2 Assay for Cell Loss (AID 2282915); conditions: high-content imaging
# Procedure, shortened: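 Cell number comes from Hoechst 33342-labelled nuclei, imaged at 20x after 3.7% formaldehyde fixation. Dosing was 0.39–200 uM, ten concentrations in duplicate, 0.5% DMSO final, for 72 h. Bidirectional fit relative to DMSO baseline.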
# [2] = APR_HepG2_P-H2AX_72hr: Apredica 72-hour HepG2 Assay for H2AX Phosphorylation (AID 2282916); conditions: imaging, actives raise or lower the signal;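 further: phospho-histone H2A.x immunostain intensity per cell marking DNA damage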
# Procedure, shortened: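 Phospho-H2A.x imaging endpoint in HepG2 after 72 hr compound exposure (0.39–200 uM, duplicate wells). Activity derived by bidirectional curve fitting with DMSO as baseline.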
# [3] = APR_HepG2_MitoticArrest_72hr: Apredica 72-hour HepG2 Assay for Mitotic Arrest (AID 2282918); conditions: high-content imaging, actives raise or lower the signal
# Procedure, shortened: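 High-content imaging of fixed human HepG2 cells after 72 h compound exposure (0.39–200 uM, duplicates, 0.5% DMSO); mitotic arrest scored from phospho-histone H3 and nuclear Hoechst staining relative to DMSO.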
# [4] = APR_HepG2_MicrotubuleCSK_72hr: Apredica 72-hour HepG2 Assay for Microtubule CSK Stabilty (AID 2282919); conditions: HepG2 microtubule cytoskeleton, high-content imaging, actives raise or lower the signal
# Procedure, shortened: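 High-content imaging of alpha-tubulin staining in fixed HepG2 cells after 72 hr treatment with ten concentrations from 0.39 to 200 uM (0.5% DMSO). Fitting was bidirectional against DMSO; taxol served as positive control.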
# [5] = APR_HepG2_P-H2AX_24hr: Apredica 24-hour HepG2 Assay for H2AX Phosphorylation (AID 2282920); conditions: high-content imaging, actives raise or lower the signal
# Procedure, shortened: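 High-content imaging of phospho-histone H2A.x immunofluorescence, nuclei counterstained with Hoechst 33342, in fixed HepG2 cells. Compounds ran 0.39–200 uM in duplicate for 24 h, final DMSO 0.5%. Signal change fitted both directions against DMSO.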
# [6] = APR_HepG2_StressKinase_72hr: Apredica 72-hour HepG2 Assay for Stress Kinase (AID 2282921); conditions: HepG2 stress kinase (phospho-c-Jun) imaging, actives raise or lower the signal
# Procedure, shortened: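 Stress kinase signal reflects nuclear phospho-c-Jun staining in fixed, permeabilized cells exposed 72 h to compound at 0.39–200 uM; DMSO-normalized, fitted for increases or decreases.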
# [7] = APR_HepG2_p53Act_72hr: Apredica 72-hour HepG2 Assay for p53 Activation (AID 2282923); conditions: high-content imaging, actives raise or lower the signal;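 further: average cellular p53 protein immunofluorescence intensity in HepG2 cells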
# Procedure, shortened: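 Fixed-cell p53 staining (sheep primary, Cy5 secondary) measured by fluorescence imaging following 72 hr treatment at 0.39–200 uM in 0.5% DMSO; DMSO served as negative control and baseline.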
# [8] = APR_HepG2_NuclearSize_72hr: Apredica 72-hour HepG2 Assay for Nuclear Size (AID 2282925); conditions: high-content imaging, actives raise or lower the signal
# Procedure, shortened: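 Nuclear size was read by high-content imaging of Hoechst 33342 stain after formaldehyde fixation. Compounds ran 72 h on HepG2 at 0.39 to 200 uM, with final DMSO 0.5% v/v. Curves fitted both directions relative to DMSO control.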
# [9] = ATG_CRE_CIS: Attagene CIS-FACTORIAL HepG2 Assay for human cAMP Responsive Element (CRE) binding protein 3 (AID 2282926); conditions: HepG2 CRE cis-reporter, Attagene multiplexed mRNA; actives raise or lower the signal
# Procedure, shortened: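 Endogenous transcription factor activity read via CRE-regulated reporter transcripts in transfected HepG2 cells. After 24 h exposure, RNA was reverse-transcribed, amplified, fluorescently labelled and sized by capillary electrophoresis; gain or loss fitted against DMSO.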
# [10] = target: CCAAT/enhancer-binding protein beta (Homo sapiens) (UniProt P17676); assay: ATG_C_EBP_CIS: Attagene CIS-FACTORIAL HepG2 Assay for human CCAAT/Enhancer Binding Protein (C/EBP) beta (AID 2282927); conditions: HepG2 Attagene cis-factorial transcription factor reporter; actives raise or lower the signal
# CCAAT/enhancer-binding protein beta (Homo sapiens), sequence (P17676 whole entry, looked up, the tested form may be a part): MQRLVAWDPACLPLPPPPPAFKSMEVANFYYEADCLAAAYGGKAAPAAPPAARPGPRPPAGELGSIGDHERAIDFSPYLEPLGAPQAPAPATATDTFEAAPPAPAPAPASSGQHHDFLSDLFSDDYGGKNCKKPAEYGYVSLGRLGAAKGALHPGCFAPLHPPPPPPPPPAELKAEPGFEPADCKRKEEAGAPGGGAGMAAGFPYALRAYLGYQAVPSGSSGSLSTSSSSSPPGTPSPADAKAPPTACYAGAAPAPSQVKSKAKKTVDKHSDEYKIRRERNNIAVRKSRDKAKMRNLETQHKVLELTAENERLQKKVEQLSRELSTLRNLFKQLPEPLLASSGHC
# Procedure, shortened: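 Endogenous C/EBPb-driven reporter transcripts measured in transfected human HepG2 cells at 24 h via RT-PCR and capillary electrophoresis of labelled fragments. Activity fitted in both directions relative to DMSO baseline.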
# [11] = ATG_CMV_CIS: Attagene CIS-FACTORIAL HepG2 Assay for human CMV (Internal Marker) (AID 2282928); conditions: HepG2 CMV promoter reporter, transcription factor profiling; actives raise or lower the signal;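 further: endpoint acts as a background internal control marker rather than a target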
# Procedure, shortened: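 Reporter transcripts from transfected HepG2 cells are isolated after 24 h of chemical dosing, reverse-transcribed and amplified. Fragments labeled with 6-FAM are cut with HpaI and quantified by capillary electrophoresis; DMSO defines baseline.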
# [12] = ATG_DR4_LXR_CIS: Attagene CIS-FACTORIAL HepG2 Assay for human Liver X Receptor (LXR), DR4 submotif (AID 2282929); conditions: HepG2 Attagene DR4 cis-reporter, mRNA transcription; actives raise or lower the signal
# Procedure, shortened: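 HepG2 cells transiently transfected with cis-promoter-driven multiplexed reporter units (DR4 element) were dosed for 24 h. Reporter mRNA was quantified by RT-PCR, fluorescent primer extension, HpaI digestion and capillary electrophoresis; bidirectional fitting versus DMSO baseline.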
# [13] = target: Aryl hydrocarbon receptor (Homo sapiens) (UniProt P35869); assay: ATG_Ahr_CIS: Attagene CIS-FACTORIAL HepG2 Assay for human Aryl Hydrocarbon Receptor (Ahr) (AID 2282930); conditions: HepG2 AhR cis-factorial reporter transcription; actives raise or lower the signal
# Aryl hydrocarbon receptor (Homo sapiens), sequence (P35869 whole entry, looked up): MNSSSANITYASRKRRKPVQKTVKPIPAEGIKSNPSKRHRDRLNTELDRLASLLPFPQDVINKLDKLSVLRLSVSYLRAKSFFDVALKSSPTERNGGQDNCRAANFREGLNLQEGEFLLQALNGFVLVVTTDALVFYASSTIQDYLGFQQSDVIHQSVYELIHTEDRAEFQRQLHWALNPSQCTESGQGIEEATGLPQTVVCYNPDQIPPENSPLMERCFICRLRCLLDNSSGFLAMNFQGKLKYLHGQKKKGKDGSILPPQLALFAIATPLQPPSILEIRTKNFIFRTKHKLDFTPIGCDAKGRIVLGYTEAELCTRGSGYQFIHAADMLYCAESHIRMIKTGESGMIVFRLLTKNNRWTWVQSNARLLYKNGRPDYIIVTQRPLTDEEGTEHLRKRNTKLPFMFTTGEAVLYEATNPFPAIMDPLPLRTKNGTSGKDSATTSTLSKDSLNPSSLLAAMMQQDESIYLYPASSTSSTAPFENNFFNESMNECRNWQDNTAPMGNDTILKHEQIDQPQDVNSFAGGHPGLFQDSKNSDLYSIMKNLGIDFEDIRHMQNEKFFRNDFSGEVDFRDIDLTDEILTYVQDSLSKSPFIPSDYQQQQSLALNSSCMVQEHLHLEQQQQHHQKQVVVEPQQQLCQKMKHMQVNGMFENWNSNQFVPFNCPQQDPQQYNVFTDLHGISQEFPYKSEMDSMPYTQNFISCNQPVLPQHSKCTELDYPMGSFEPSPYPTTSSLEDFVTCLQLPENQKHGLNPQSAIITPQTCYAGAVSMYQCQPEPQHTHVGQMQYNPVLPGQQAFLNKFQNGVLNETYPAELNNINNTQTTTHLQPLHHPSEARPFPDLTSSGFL
# Procedure, shortened: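 Reporter mRNA levels, quantified by RT-PCR and fluorescent capillary electrophoresis, reflect endogenous AhR transcriptional activity in HepG2 cells carrying transfected cis-promoter reporter constructs. Readout at 24 h post-dose; gain or loss fitted against DMSO baseline.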
# [14] = ATG_AP_1_CIS: Attagene CIS-FACTORIAL HepG2 Assay for human Activator Protein 1 (AP-1) (AID 2282931); conditions: HepG2 Attagene cis-factorial AP-1 reporter mRNA; actives raise or lower the signal
# Procedure, shortened: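 HepG2 cells transiently transfected with cis-element-driven multiplex reporter units; 24 h compound exposure. Reporter mRNA quantified by RT-PCR, FAM-labelled fragments resolved by capillary electrophoresis; bidirectional fit versus DMSO baseline.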
# [15] = ATG_AP_2_CIS: Attagene CIS-FACTORIAL HepG2 Assay for human Activator Protein 2 (AP-2) (AID 2282932); conditions: HepG2 AP-2 cis-reporter, Attagene transcription factor profiling; actives raise or lower the signal
# Procedure, shortened: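 Transiently transfected HepG2 cells are exposed to chemical for 24 h. Reporter transcripts are then measured as fluorescence following RT-PCR and capillary separation, and gain- or loss-of-signal is fitted relative to DMSO.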
# [16] = ATG_BRE_CIS: Attagene CIS-FACTORIAL HepG2 Assay for human Bone Morphogenetic Protein (BMP) Response Element (BRE) (AID 2282933); conditions: HepG2 BMP response element reporter, Attagene transcription factor profiling; actives raise or lower the signal
# Procedure, shortened: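 Gain- or loss-of-signal was derived by bidirectional fitting against DMSO controls. The signal came from reporter mRNA, measured by RT-PCR and capillary electrophoresis, in HepG2 cells transiently carrying multiple reporter units and dosed for 24 h.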
# [17] = target: Retinoic acid receptor alpha (Homo sapiens) (UniProt P10276); assay: ATG_DR5_RAR_CIS: Attagene CIS-FACTORIAL HepG2 Assay for human Retinoic Acid Receptor Alpha (RARE), DR5 submotif (AID 2282934); conditions: HepG2 Attagene cis-factorial RARE DR5 reporter, mRNA; actives raise or lower the signal;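 on AC50: reporter responds to endogenous RAR alpha beta and gamma in HepG2 not RARA alone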
# Retinoic acid receptor alpha (Homo sapiens), sequence (P10276 whole entry, looked up): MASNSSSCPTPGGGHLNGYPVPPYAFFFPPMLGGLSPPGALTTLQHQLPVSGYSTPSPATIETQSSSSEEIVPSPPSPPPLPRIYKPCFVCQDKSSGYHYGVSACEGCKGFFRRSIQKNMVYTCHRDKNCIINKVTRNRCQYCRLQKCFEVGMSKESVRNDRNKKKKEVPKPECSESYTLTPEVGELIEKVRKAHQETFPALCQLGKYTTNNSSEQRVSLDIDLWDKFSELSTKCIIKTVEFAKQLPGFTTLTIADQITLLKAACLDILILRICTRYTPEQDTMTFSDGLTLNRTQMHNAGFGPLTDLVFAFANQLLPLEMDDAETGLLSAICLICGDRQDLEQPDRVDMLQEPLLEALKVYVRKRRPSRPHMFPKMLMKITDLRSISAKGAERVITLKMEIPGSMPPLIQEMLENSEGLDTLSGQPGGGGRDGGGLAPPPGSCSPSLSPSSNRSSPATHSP
# Procedure, shortened: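 Reporter transcripts from a DR5-regulated unit, measured via RT-PCR plus capillary electrophoresis, reflect endogenous RAR activity in transiently transfected human HepG2 liver cells. Exposure lasted 24 h; gain or loss of signal scored against DMSO.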
# [18] = APR_HepG2_MitoMembPot_72hr: Apredica 72-hour HepG2 Assay for Mitochondrial Membrane Potential (AID 2282917); conditions: imaging, actives raise or lower the signal
# Procedure, shortened: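 Membrane potential read by MitoTracker Red CMXRos (250 nM, 30 min, pre-fixation) fluorescence imaging of HepG2 after 72 hr exposure. Ten concentrations, 0.39–200 uM, duplicate wells, 0.5% DMSO; fitted in both directions against DMSO baseline.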
# [19] = APR_HepG2_MitoMass_72hr: Apredica 72-hour HepG2 Assay for Mitochondrial Mass (AID 2282924); conditions: high-content imaging, actives raise or lower the signal;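 further: MitoTracker Red CMXRos stain intensity per cell imaged as mitochondrial mass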
# Procedure, shortened: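 Readout is imaged MitoTracker Red (250 nM, 30 min, pre-fixation) signal, fitted bidirectionally against DMSO baseline. Human HepG2 liver cells received compound 0.39–200 uM in duplicate for 72 hr, final DMSO 0.5%.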
structure (smiles),measurement,setting,value
CCCCN(CCCC)N=O,outcome,[1],inactive
same,outcome,[2],inactive
same,outcome,[3],inactive
same,outcome,[4],inactive
same,outcome,[5],inactive
same,outcome,[6],inactive
same,outcome,[7],inactive
same,outcome,[8],inactive
same,outcome,[9],inactive
same,outcome,[10],inactive
same,outcome,[11],inactive
same,outcome,[12],inactive
same,outcome,[13],inactive
same,outcome,[14],inactive
same,outcome,[15],inactive
same,outcome,[16],inactive
O=[N+]([O-])c1ccc(Cl)c(Cl)c1,outcome,[1],inactive
same,outcome,[2],inactive
same,outcome,[3],inactive
same,outcome,[4],inactive
same,outcome,[5],inactive
same,outcome,[6],inactive
same,outcome,[8],inactive
same,outcome,[9],inactive
same,outcome,[10],inactive
same,outcome,[11],inactive
same,outcome,[12],inactive
same,outcome,[13],inactive
same,outcome,[14],inactive
same,outcome,[15],inactive
same,outcome,[16],inactive
same,outcome,[17],inactive
ClC1=C(Cl)C2(Cl)C3C(Cl)C(Cl)CC3C1(Cl)C2(Cl)Cl (stereo not given),AC50,[1],60.9 µM (active)
same,AC50,[2],108 µM (active)
same,AC50,[3],53.5 µM (active)
same,AC50,[4],98.6 µM (active)
same,AC50,[5],72.8 µM (active)
same,AC50,[6],109 µM (active)
same,AC50,[7],98.4 µM (active)
same,outcome,[8],inactive
same,outcome,[9],inactive
same,outcome,[10],inactive
same,AC50,[11],48.8 µM (active)
same,AC50,[12],18.1 µM (active)
same,AC50,[14],48.1 µM (active)
same,outcome,[15],inactive
same,outcome,[16],inactive
same,AC50,[17],1.27 µM (active)
CCC(C)(C)c1ccc(O)cc1,AC50,[1],108 µM (active)
same,outcome,[2],inactive
same,AC50,[18],56.4 µM (active)
same,AC50,[3],121 µM (active)
same,outcome,[4],inactive
same,outcome,[5],inactive
same,outcome,[6],inactive
same,AC50,[7],105 µM (active)
same,outcome,[8],inactive
same,outcome,[9],inactive
same,outcome,[10],inactive
same,AC50,[11],49 µM (active)
same,outcome,[12],inactive
same,outcome,[13],inactive
same,AC50,[14],49.5 µM (active)
same,outcome,[15],inactive
same,outcome,[16],inactive
CCC1(c2ccccc2)C(=O)N=C(O)NC1=O (stereo not given),outcome,[1],inactive
same,outcome,[2],inactive
same,outcome,[3],inactive
same,outcome,[4],inactive
same,outcome,[5],inactive
same,outcome,[6],inactive
same,outcome,[7],inactive
same,outcome,[8],inactive
same,outcome,[9],inactive
same,outcome,[10],inactive
same,outcome,[11],inactive
same,outcome,[12],inactive
same,outcome,[13],inactive
same,outcome,[14],inactive
same,outcome,[15],inactive
same,outcome,[16],inactive
CN(C)C(=O)Cl,outcome,[1],inactive
same,outcome,[2],inactive
same,outcome,[3],inactive
same,outcome,[4],inactive
same,outcome,[5],inactive
same,outcome,[6],inactive
same,outcome,[8],inactive
same,outcome,[9],inactive
same,outcome,[10],inactive
same,outcome,[11],inactive
same,outcome,[12],inactive
same,outcome,[13],inactive
same,outcome,[14],inactive
same,outcome,[15],inactive
same,outcome,[16],inactive
same,outcome,[17],inactive
CCOS(=O)(=O)OCC,outcome,[1],inactive
same,outcome,[2],inactive
same,outcome,[3],inactive
same,outcome,[4],inactive
same,outcome,[5],inactive
same,outcome,[6],inactive
same,outcome,[7],inactive
same,outcome,[19],inactive
same,outcome,[8],inactive
same,outcome,[9],inactive
same,outcome,[10],inactive
same,outcome,[11],inactive
same,outcome,[12],inactive
same,outcome,[13],inactive
same,outcome,[14],inactive
same,outcome,[15],inactive
same,outcome,[16],inactive
CC(Cc1ccc(OCC(=O)O)cc1)NCC(O)c1csc(C(F)(F)F)n1 (stereo not given),outcome,[1],inactive
same,outcome,[2],inactive
same,outcome,[3],inactive
same,outcome,[4],inactive
same,outcome,[5],inactive
same,outcome,[6],inactive
same,outcome,[7],inactive
same,outcome,[8],inactive
same,outcome,[9],inactive
same,outcome,[10],inactive
same,outcome,[11],inactive
same,outcome,[12],inactive
same,outcome,[13],inactive
same,outcome,[14],inactive
same,outcome,[15],inactive
same,outcome,[16],inactive
